Among the data in PubChem BioAssay AID1053126 (Broad Institute, 2014) are outcome values, retold here.

Results with a measured potency or affinity are listed apart. Activity calls are given as the source filed them.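 How the source made its calls: active means cell killing with a fitted half-effect concentration at or below twice the top valid dose; inconclusive means flat curve with 30 to 70 percent drop, or poor fit; inactive means the rest.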

The assay is described as follows: HEK293T cell cytotoxicity, dose response, cytotoxicity control, ATP luminescence, cherry-pick, set 6 (AID 1053126). Conditions: HEK293T viability, CellTiter-Glo ATP luminescence, 72 h; series mostly up to 26 µM. On the technique in general: In ATP-based viability assays light output follows the ATP content of the culture.
Turning to `COc1ccc(C2CC(c3ccccc3)=NN2c2ccc(C(N)=O)cc2)cc1` (stereo not drawn), the compound was called inactive. As to `Cc1cc(OC(=O)c2ccccc2Cl)ccc1N1C(=O)CCC1=O`, the outcome was inactive.

For `CC1CC(C)CN(CCCNC(=O)CCC(=O)N2CC(C)Oc3ccccc32)C1` (stereo not drawn), the compound was classed as inactive. Turning to `COc1ccc(CCN=C(N)NS(=O)(=O)c2ccc(F)cc2)cc1`, the compound was called inactive.

Turning to `CC(=O)c1cc2ccc(O)cc2oc1=O`, the compound was called inactive. Regarding `O=C(O)c1cccc(NC(=O)c2cn(-c3ccccc3)nc2-c2cccc(Br)c2)c1`, the outcome was inactive. Take `Cn1cccc1/C=N/NC(=O)c1sc2cc(Cl)ccc2c1Cl`: the call was inactive.

`COc1c(Cl)cc(-c2noc(C)c2C(=O)NCc2ccc3c(c2)OCO3)cc1Cl`: the outcome was inactive. Consider `CCOc1ccc(C2C(C#N)=C(N)Oc3cc(O)ccc32)cc1OCC` (stereo not drawn), for which the compound was called inactive. Turning to `O=C(O)c1ccc(N2N=C(c3ccccc3)CC2c2ccccc2)cc1` (stereo not drawn), the compound was classed as inactive.

As to `COc1ccc(CCNC(=O)c2cc(S(=O)(=O)N3CCCCC3)c[nH]2)cc1OC`, the result was inactive. Regarding `CC1CCCCC1NC(=O)CN1C(=O)c2cccc(N)c2C1=O` (stereo not drawn), the compound was classed as inactive. With `Nc1nc(-c2cc(O)ccc2[N+](=O)[O-])cc(-c2ccccc2)c1[N+](=O)[O-]`, the result was inactive. Regarding `CCC(Sc1nc(N)c(NC(=O)c2ccc(OC)cc2)c(=O)[nH]1)C(=O)O` (stereo not drawn), the call was inactive. `CCOc1ccc2nc(NCCCNS(=O)(=O)c3ccc(F)cc3)c(C#N)cc2c1`: the compound was classed as inactive. In the case of `CC(=O)Oc1ccc2cc(-c3nc4ccccc4n3C)c(=O)oc2c1`, the call was inactive. With `N#C/C(=C\c1ccco1)C(=O)Nc1cccc2ncccc12`, the compound was classed as inactive. Consider `COc1ccccc1OCc1ccc(C(=O)N(C)c2ccccc2)o1`, for which the compound was called inactive.

Turning to `Cc1ccc(O)c(NC(=S)NC(=O)COc2ccc(Br)cc2)c1`, the result was inactive.

`Cc1cc(-n2c(=O)c(C#N)cc3c(=O)n4ccccc4nc32)no1`: the compound was classed as inactive. Consider `Cc1c(C(=O)NCc2cccc([N+](=O)[O-])c2)sc(=O)n1Cc1cccc(F)c1`, for which the result was inactive. With `O=c1oc2c(CN3CCN(CCO)CC3)c(O)ccc2cc1-c1ccccn1`, the call was inactive.

Consider `O=C(/C=C/c1ccccc1)C1=C(O)C(=O)N(CCO)C1c1ccc2c(c1)OCO2` (stereo not drawn), for which the compound was called inactive.

Regarding `O=C(CCCN1C(=O)CSc2ncccc21)N1CCN(Cc2ccccc2)CC1`, the result was inactive. As for `Cc1nc(CCNC(=O)Cc2ccc(Cl)cc2)cs1`, the entry is “inactive”; as for `CCC(C)n1c(=N)c(C#N)cc2c(=O)n3cc(C)ccc3nc21` (stereo not drawn), “inactive”. As to `O=C(Cc1csc(-c2ccccc2)n1)NCc1ccccc1F`, the compound was classed as inactive.

For `COc1ccccc1C1C2=C(CC(C)(C)CC2=O)N(CC(=O)O)C2=C1C(=O)CC(C)(C)C2`, the compound was called inactive.

Take `CCOc1ccc2nc(NCCCNC(=O)c3cc(OC)c(OC)c(OC)c3)c(C#N)cc2c1`: the compound was classed as inactive. For `CC(C)c1ccc(/C=C2\Oc3c(ccc(O)c3CN3CCN(C)CC3)C2=O)cc1`, the compound was called inactive. Take `CCOc1ccc2nc(NCCNC(=O)CC)c(C#N)cc2c1`: the result was inactive. `COc1ccc(S(=O)(=O)N2CCCC2CNC(=O)C(=O)NC2CCCC2)cc1` (stereo not drawn): the call was inactive. On to `Cc1c(C(=O)NCc2ccc3c(c2)OCCO3)sc(=O)n1Cc1ccccc1F`, for which the result was inactive. Take `O=C(O)c1[nH]c2ccccc2c1C(c1cc(Br)ccc1O)c1c(C(=O)O)[nH]c2ccccc12`: the outcome was inactive. The result for `CCCCn1nc(NC(=O)c2cccs2)c2cc3cc(OC)ccc3nc21` reads “inactive”; that for `N#Cc1c2ccc(OCC(N)=O)cc2n2ccccc12`, “inactive”; that for `O=C(c1ccc(F)cc1)C1CCN(C(=O)Nc2ccccc2Cl)CC1`, “inactive”. Take `CCC(=O)NCCCNc1nc2c(C)cccc2cc1C#N`: the outcome was inactive.
